Source: ChEMBL document CHEMBL3988442, “University of Dundee, Small-Polar-MMV Screening Library” (2021)
In all, about 48,000 compounds went through this assay and about 13,000 (27%) showed an effect of 50% or more. This is one part of the list.

test system: Wolbachia pipientis; test: Anti-Wolbachia Cell-Based Screen; assay type: functional; set-up: scale not given: in the data most compounds retested in dose-response had high values; settings: 5 µM

Going from `Cc1ccc(C2COCCN2C(=O)c2ccc(CN(C)C)cc2)o1` (configuration not stated) to `Cc1cnn(-c2ccc(C(=O)N3CCCC(n4ccnc4C)C3)cc2)c1` (configuration not stated), the “Percent Effect” value rises from -6.944% to 110%.

Compared with `CC(C)Oc1cc(N2C[C@H](C3CC3)[C@@H](N)C2)nc(N)n1`, `COc1c(C)cnc(CN2CCC(N(C)C(C)C(N)=O)CC2)c1C` (configuration not stated) is lower in “Percent Effect” value: 12.97% for the first, -8.935% for the second.

Going from `COc1ccc(-c2noc([C@@H]3C[C@H](NC(=O)NC(C)C)CN3C)n2)cc1` to `Cc1cnn(C2CCCN(C(=O)COc3ccc(C(N)=O)cc3)C2)c1` (configuration not stated), the “Percent Effect” value falls from 2.003% to -8.397%.

First: COc1ccnc(N2Cc3cnc(C(C)(C)C)nc3C2)n1
Second: Cc1cc(C)n(-c2cncc(N3CCN(C(=O)C(C)(C)C)CC3)n2)n1
The “Percent Effect” value of the first is lower: -13.37% for the first, 6.121% for the second.

Going from `CC(=O)NCC(=O)N1CCN(Cc2ccncc2)c2ncccc2C1` to `O=C(c1ccc[nH]1)N1CCN(Cc2ccncc2)c2ncccc2C1`, the “Percent Effect” value rises from -10.24% to 105%.

First: O=C(O)C(F)(F)F.O=C(O)C(F)(F)F.O=C(c1ccnnc1)N1CCN(Cc2ccncc2)c2ncccc2C1
Second: O=C(O)C(F)(F)F.O=C(O)C(F)(F)F.O=C(c1ccnnc1)N1CCN(Cc2cccnc2)c2ncccc2C1
The “Percent Effect” value of the first is lower: 96.92% for the first, 97.06% for the second.

First: O=C(c1ccc[nH]1)N1CCC(c2nccn2Cc2ccncc2)CC1
Second: O=C(c1ccncc1F)N1CCN(CC2CC2)c2ncccc2C1
The “Percent Effect” value of the first is lower: -7.637% for the first, 10.49% for the second.

Going from `CN1CCN(C(=O)Cc2cccc(F)c2)Cc2cccnc21.O=C(O)C(F)(F)F` to `O=C(O)C(F)(F)F.O=C(O)C(F)(F)F.O=C(O)C(F)(F)F.O=C(c1ccncc1)N1CCN(Cc2cccnc2)c2ncccc2C1`, the “Percent Effect” value rises from -17.2% to 105.3%.

First: NC(=O)c1cccc(CCNCc2cccs2)c1
Second: CCOc1ccccc1OCC(=O)NCc1ncc(C)c(OC)c1C
The “Percent Effect” value of the first is lower: 0.5417% for the first, 8.111% for the second.

Going from `Cc1ccc2c(c1)c(CNC(=O)C1CCCN(CC(N)=O)C1)nn2C` (configuration not stated) to `Cc1cnn(C2CCCN(C(=O)c3ccc(C(N)=O)cn3)C2)c1` (configuration not stated), the “Percent Effect” value rises from -18.62% to 85.91%.

Going from `CC(C)N1CC[C@H]2[C@H](C[C@@H](Cn3cncn3)N2c2nccs2)C1.O=C(O)C(F)(F)F.O=C(O)C(F)(F)F` to `CC(C)N1CC[C@H]2[C@H](C[C@@H](Cn3cccn3)N2c2nccs2)C1.O=C(O)C(F)(F)F.O=C(O)C(F)(F)F.O=C(O)C(F)(F)F`, the “Percent Effect” value falls from 110.1% to 108.8%.

First: CN1[C@H](Cn2cncn2)C[C@@H]2CN(C3CCOCC3)CC[C@@H]21.O=C(O)C(F)(F)F.O=C(O)C(F)(F)F
Second: CC(C)N1[C@H](Cn2cccn2)C[C@@H]2CN(C3CCOCC3)CC[C@@H]21.O=C(O)C(F)(F)F.O=C(O)C(F)(F)F.O=C(O)C(F)(F)F
The “Percent Effect” value of the first is higher: 8.742% for the first, 7.148% for the second.

Compared with `CC(=O)N1CC[C@H]2[C@H](C[C@@H](Cn3cncn3)N2c2nccs2)C1.O=C(O)C(F)(F)F`, `CN1CC[C@H]2[C@H](C[C@@H](Cn3cncn3)N2c2nccs2)C1` is lower in “Percent Effect” value: 4.075% for the first, -5.255% for the second.

Compared with `OC(CN1CCN(CC(F)F)CC1)c1ccc(Br)cc1` (configuration not stated), `Cc1cccnc1CN1CCN(C(=O)c2cnn(C(C)C)c2)CC1` is higher in “Percent Effect” value: 2.807% for the first, 94.71% for the second.

Compared with `CC(C)CCN1C(=O)CC(N(C)Cc2nc3ccccc3c(=O)[nH]2)C1=O` (configuration not stated), `COc1c(C)cnc(CN(C)C(=O)c2ccccc2O)c1C` is higher in “Percent Effect” value: -3.315% for the first, -2.97% for the second.

Compared with `COc1cccc(CN2CCC(CO)(Cc3ccc(Cl)cc3)CC2)c1O`, `COCC1CC2(CCN(Cc3ccoc3)CC2)CN1Cc1ccccn1` (configuration not stated) is higher in “Percent Effect” value: -4.953% for the first, 97.98% for the second.

First: COCC(=O)N1CCC2(CC1)CC(COC)N(c1ncccn1)C2.O=C(O)C(F)(F)F (configuration not stated)
Second: COCC(=O)N1CCC2(CC1)CC(COC)N(Cc1ccccn1)C2.O=C(O)C(F)(F)F (configuration not stated)
The “Percent Effect” value of the first is lower: -2.409% for the first, 100.7% for the second.

Compared with `COCC(=O)N1CCC2(CC1)COC(COCc1ccccn1)C2.O=C(O)C(F)(F)F` (configuration not stated), `COCC1CC2(CCN(Cc3nccs3)CC2)CN1Cc1ccccn1.O=C(O)C(F)(F)F.O=C(O)C(F)(F)F.O=C(O)C(F)(F)F` (configuration not stated) is higher in “Percent Effect” value: -3.538% for the first, 106.7% for the second.

Going from `COCC1CC2(CCN(Cc3ccccn3)CC2)CN1c1ncccn1.O=C(O)C(F)(F)F.O=C(O)C(F)(F)F.O=C(O)C(F)(F)F` (configuration not stated) to `CCN1CCC2(CC1)CC(COC)N(Cc1csc(C)n1)C2.O=C(O)C(F)(F)F.O=C(O)C(F)(F)F` (configuration not stated), the “Percent Effect” value rises from 0.4015% to 21.22%.

Going from `FC(F)(F)CCc1ccnc(N[C@H]2CC[C@H](n3cnnc3)CC2)n1` to `O=C(c1ccc(NC2CC2)nc1)N1CCCC(n2cccn2)C1` (configuration not stated), the “Percent Effect” value falls from -3.85% to -7.453%.

Compared with `CCNC(=O)NC[C@H]1Cn2c(-c3ccccc3)cnc2CO1`, `CCc1ncc(C(=O)N2CCN(C(=O)COc3ccccc3)CC2)cn1` is higher in “Percent Effect” value: -18.82% for the first, 3.835% for the second.

First: Cc1ccc(C)c(CS(=O)(=O)Cc2ccn(C)c(=O)c2)c1
Second: Cc1cnn(C2CCCN(C(=O)c3ccn(C)c(=O)c3)C2)c1 (configuration not stated)
The “Percent Effect” value of the first is higher: 17.59% for the first, -5.065% for the second.

Compared with `Cc1cnn(C2CCCN(C(=O)C3=NN(C)C(=O)CC3)C2)c1` (configuration not stated), `Cc1cnn(C2CCCN(C(=O)c3ccc4c(c3)CCC4)C2)c1` (configuration not stated) is higher in “Percent Effect” value: 5.956% for the first, 100.4% for the second.

Going from `Cc1nc(C)n(C2CCCN(C(=O)c3ccc(NC4CC4)nc3)C2)n1` (configuration not stated) to `Cc1cnn(C2CCCN(C(=O)c3ccc(NC4CC4)nc3)C2)c1` (configuration not stated), the “Percent Effect” value rises from 0.453% to 77.38%.

Compared with `Cc1cnn(C2CCCN(C(=O)c3ccnc(N(C)C)c3)C2)c1` (configuration not stated), `Cc1cnn(C2CCCN(C(=O)c3ccc(O)nc3)C2)c1` (configuration not stated) is higher in “Percent Effect” value: 7.39% for the first, 123.6% for the second.

Going from `CNC(=O)c1ccc(C(=O)N2CCCC(n3cc(C)cn3)C2)cn1` (configuration not stated) to `Cc1cnn(C2CCCN(C(=O)c3ccc(-n4cccn4)nc3)C2)c1` (configuration not stated), the “Percent Effect” value rises from -2.2% to 95.03%.

Going from `Cc1cnn(C2CCCN(C(=O)c3ccnc(-n4cncn4)c3)C2)c1` (configuration not stated) to `Cc1cnn(C2CCCN(C(=O)c3ccnc(-n4ccnc4)c3)C2)c1` (configuration not stated), the “Percent Effect” value falls from 91.3% to 5.29%.

Going from `Cn1cnc2c1C(C(=O)N1CCCO1)N(C(=O)c1ccccc1)CC2` (configuration not stated) to `CCCN1CCN(C(=O)c2ccc3ccccc3n2)[C@H]2CS(=O)(=O)C[C@H]21`, the “Percent Effect” value rises from -3.517% to 2.901%.

First: N#Cc1cccc(N2CCC3(CC2)Nc2ccccc2NC3=O)n1
Second: Cc1cc(NC(=O)Cc2ccccc2O)cnc1N1CCCCC1
The “Percent Effect” value of the first is lower: -5.007% for the first, 13.35% for the second.

First: CC(C)N1CCCC2(CCN(C(=O)CCCn3cncn3)C2)C1=O (configuration not stated)
Second: O=C(CCCn1cncn1)N1CCC2(CC1)[C@H](O)C[C@@H]2OCCO
The “Percent Effect” value of the first is higher: 0.7052% for the first, -4.804% for the second.

First: Cc1cnn(C2CCCN(C(=O)c3ccc(N4CCCC4)nc3)C2)c1 (configuration not stated)
Second: Cc1cnn(C2CCCN(C(=O)c3sccc3C#N)C2)c1 (configuration not stated)
The “Percent Effect” value of the first is higher: 85.57% for the first, 1.519% for the second.

Compared with `Cc1cc(CNCC2CCCN(C(=O)OC(C)(C)C)C2)no1` (configuration not stated), `CCCOC1CCCN(C(=O)c2[nH]nc(C)c2Br)C1` (configuration not stated) is lower in “Percent Effect” value: -1.865% for the first, -6.367% for the second.

First: Cc1nccn1C1CCCN(C(=O)c2ccc(N(C)C)nc2)C1 (configuration not stated)
Second: Cc1nccn1C1CCCN(C(=O)c2ccc(-n3cccn3)nc2)C1 (configuration not stated)
The “Percent Effect” value of the first is lower: -2.779% for the first, 122% for the second.

First: Cc1noc2ncc(C(=O)N3CCCC(n4ccnc4C)C3)cc12 (configuration not stated)
Second: CCc1ncc(C(=O)N2CCN(Cc3ncccc3C)CC2)cn1
The “Percent Effect” value of the first is lower: -5.392% for the first, 86.86% for the second.

Compared with `Cc1ccc(-c2noc(CCC3CCN(C)CC3)n2)nn1`, `COc1cccc2c1OCC(CNC(=O)CSc1nc(N)n[nH]1)C2` (configuration not stated) is higher in “Percent Effect” value: -9.501% for the first, -2.891% for the second.

Compared with `CC(C)CCN1CC2(CCN(C(=O)C3(C)CCCCO3)CC2)OC1=O` (configuration not stated), `O=C1NCC2(CCCN(C(=O)c3ccc4c(c3)CCO4)C2)O1` (configuration not stated) is higher in “Percent Effect” value: -6.368% for the first, 16.66% for the second.

Going from `Cc1nccc(C(=O)N2CCCN(Cc3cnn(C(C)C)c3)CC2)n1` to `CC(C)n1cc(CN2CCCN(C(=O)c3cccnc3O)CC2)cn1`, the “Percent Effect” value falls from 5.245% to -1.686%.

Compared with `Cc1cccnc1CN1CCN(C(=O)c2cc(Cl)c[nH]c2=O)CC1`, `COc1c(C)cnc(CN2CCC(C(=O)N(C)C)CC2)c1C` is higher in “Percent Effect” value: -31.74% for the first, 2.904% for the second.

Compared with `Cc1ccc(OCCC(=O)N(C)CC(=O)Nc2cc(C)on2)c(C)c1`, `COc1ccc(OC)c(C(=O)N(C)Cc2ncc(C)c(OC)c2C)c1` is lower in “Percent Effect” value: 1.593% for the first, -4.561% for the second.

Going from `COc1c(C)cnc(CNC(=O)CCOCC(C)C)c1C` to `COc1c(C)cnc(CN2CCC(N(C)C(=O)C(C)OC)CC2)c1C` (configuration not stated), the “Percent Effect” value rises from 11.08% to 99.72%.

Compared with `COc1cccc(CCCN2CCC(N(C)S(C)(=O)=O)CC2)c1`, `COc1c(C)cnc(CN2CCC(N(C)S(C)(=O)=O)CC2)c1C` is higher in “Percent Effect” value: -2.016% for the first, 116.9% for the second.

Going from `COc1c(C)cnc(CN2CCOC(Cn3nc(C)nc3C)C2)c1C` (configuration not stated) to `CCC(=O)N(C)C1CCN(Cc2ncc(C)c(OC)c2C)CC1`, the “Percent Effect” value rises from -9.057% to 9.191%.

Going from `COc1ccccc1C(=O)N(C)Cc1ncc(C)c(OC)c1C` to `COc1ccc(C(=O)N(C)Cc2ncc(C)c(OC)c2C)c(OC)c1`, the “Percent Effect” value rises from -3.019% to 77.44%.

Going from `COc1c(C)cnc(CN(C)C(=O)c2ccc(C3CCCO3)s2)c1C` (configuration not stated) to `CCc1noc(C)c1C(=O)N(C)Cc1ncc(C)c(OC)c1C`, the “Percent Effect” value rises from -4.342% to -4.169%.

Compared with `O=C(c1cnc(NCCC2CCCO2)c(Cl)c1)N1CCOCC1` (configuration not stated), `COc1c(C)cnc(CN2CCC(N(C)C(=O)C3CC3)CC2)c1C` is higher in “Percent Effect” value: -6.598% for the first, 110.7% for the second.

First: Cc1cccc(N2CC[C@@H]3CN(Cc4csc(C)n4)CCO[C@@H]3C2)n1.O=C(O)C(F)(F)F.O=C(O)C(F)(F)F
Second: CCNC(=O)N(C)C1CCN(Cc2ncc(C)c(OC)c2C)CC1
The “Percent Effect” value of the first is lower: -4.327% for the first, 110.9% for the second.
